The list is not random: actives were taken first. Their share in the collection is about 10%.
G9a block = inhibitors of human histone lysine methyltransferase G9a; G9a H3K9 monomethylation, AlphaScreen, 2 h; 8.8% of 350,000 active; Potency, µM (titrated, usually from 102 µM), for inactives: at the top dose activity, negative = inhibition, usual class: inhibitors; AID 504332; note: potency is the fitted concentration of half-maximal effect; nearly all actives have a fitted effect of over 75% in size
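Quantitative HTS format: methyltransferase activity on a biotin-tagged H3K9 peptide is measured by AlphaScreen, using a rabbit anti-monomethyl-H3K9 antibody with streptavidin donor and anti-IgG acceptor beads. Final levels are 20 nM enzyme, 500 nM peptide, 20 uM SAM; 2 h RT.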
PLK1 PBD block = blocks phosphopeptide binding to human PLK1 polo-box domain. Potency, µM, for the others: max response, negative = inhibition, actives largely listed as inhibitors. Plk1 PBD binding of FITC phosphopeptide, fluorescence polarization. AID 720504. 2.8% of 360,000 active. P53350; note: potency is the fitted concentration of half-maximal effect; series mostly up to about 57 µM; nearly all actives have a fitted effect of over 65% in size
Target sequence (P53350 whole entry, looked up, the tested form may be a part): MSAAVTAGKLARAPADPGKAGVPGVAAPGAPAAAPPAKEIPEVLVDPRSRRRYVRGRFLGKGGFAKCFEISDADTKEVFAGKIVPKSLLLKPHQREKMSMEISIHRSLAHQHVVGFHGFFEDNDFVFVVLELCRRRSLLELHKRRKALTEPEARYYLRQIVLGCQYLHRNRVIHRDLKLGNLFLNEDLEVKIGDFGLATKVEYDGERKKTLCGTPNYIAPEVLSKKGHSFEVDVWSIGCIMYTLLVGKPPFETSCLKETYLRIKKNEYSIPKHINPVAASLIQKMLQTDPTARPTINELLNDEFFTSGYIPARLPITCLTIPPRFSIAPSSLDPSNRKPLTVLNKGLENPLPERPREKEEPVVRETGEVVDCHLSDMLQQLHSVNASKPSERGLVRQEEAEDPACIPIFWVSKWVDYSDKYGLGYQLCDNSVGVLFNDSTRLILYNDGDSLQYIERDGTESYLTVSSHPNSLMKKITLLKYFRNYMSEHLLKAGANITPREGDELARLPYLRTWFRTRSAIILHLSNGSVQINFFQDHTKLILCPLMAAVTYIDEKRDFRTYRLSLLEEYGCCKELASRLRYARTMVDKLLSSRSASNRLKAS
MmCpn inh = blocks the Methanococcus maripaludis chaperonin Mm-Cpn | purified Mm-Cpn ATPase, ADP Transcreener TR-FRET | Potency, µM (doses to about 76.9 µM), for inactives: at the top dose activity, negative = inhibition, actives largely listed as inhibitors | 0.031% of 330,000 active | AID 504842; note: potency is the fitted concentration of half-maximal effect; nearly all actives have a fitted effect of over 80% in size
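Inhibition of chaperonin ATP hydrolysis is measured as reduced ADP production, detected by competitive TR-FRET in which signal falls with ADP. Final enzyme 25 nM and ATP 10 uM, reacted 30 min at 37°C.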
VDR inhibitor = inhibitors of human vitamin D receptor. P11473. VDR-SRC2-3 peptide fluorescence polarization, 2 h. Potency, µM, for inactives: max response, negative = inhibition, actives largely listed as inhibitors. 0.93% of 400,000 active; note: potency is the fitted concentration of half-maximal effect
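Reagent solutions, kept cold and dark, are dispensed first; compounds are then pinned in at 23 nl, plates briefly spun, and incubated 2 h at ambient temperature. Inhibition of VDR–SRC2-3 peptide binding is read by fluorescence polarization.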
CCT chaperon mod = changes cytosolic chaperonin activity; activity change, % (concentration not given with the values), hits read low; 0.3% of 360,000 active; purified chaperonin ATPase assay, HTRF ADP detection, 30 min; in the data active = activity change below about -30%
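TRiC at 40 or 20 nM final (batch-dependent) in 30 mM Tris pH 7.4, 100 mM KCl, 5 mM MgCl2, 1 mM DTT, with compound at single 76 uM and 10 uM ATP, 30 min at 37 deg C. ADP detected by HTRF Transcreener, 665/615 ratio.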
Sfp PPTase inh = Sfp phosphopantetheinyl transferase inhibition | Biochemical Sfp PPTase activity, qHTS | AID 1490 | 3.5% of 310,000 active | Q9F4F7 | Potency, µM, without a hit: largest response in the series, negative = inhibition, hits mostly inhibitors;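 note: the enzyme is Sfp with the accession as filed and its product quenches rhodamine fluorescence; potency is the fitted concentration of half-maximal effect; 0% = enzyme reaction without inhibitor and -100% = no enzyme wells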
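Step 1, compound plus 15 nM Sfp-PPTase, 15 min, room temperature. Step 2, add rhodamine-CoA (5 uM) and BHQ-2-YbbR (12.5 uM). Step 3, read 525/598 nm fluorescence at 0 and 30 min.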
* = called active by the depositor; ? = inconclusive; . = not tested or not shown; [ ] = dose if it differs, or a comment. Unless noted, calls come from the whole dose curve; as a rule, active = well fitted curve in the direction sought with a large enough effect; inconclusive = small, poorly fitted or top-dose-only effect, or another doubt; inactive = no such curve, though single readings can be large; an effect the other way counts as inactive or inconclusive. Unless noted, % is set by controls: 0 for no effect and ±100 for the full control effect.

SMILES	G9a block	PLK1 PBD block	MmCpn inh	VDR inhibitor	CCT chaperon mod	Sfp PPTase inh
CSCc1c(C(=O)Nc2ccc3c(c2)OCO3)oc2ccccc12	35.5µM*	-11.4%	-5.5%	5.1%	1.0	-0.8%
CC(Cc1n[nH]c(=S)n1N)c1ccccc1 (configuration not stated)	7.94µM*	26.7µM*	3.8%	-6.5%	1.1	56.2µM*
N=C(N)SCCc1cccc(CCSC(=N)N)c1	3.55µM*	1.1%	.	-20.3%	-2.3	.
CCOC(=O)c1c(C)[nH]c(C(C)=O)c1C	15.7%[59 µM]	-7.0%	-1.5%	-2.6%	0.8	11.2%
Cc1ccc(C(=O)NCc2ccc(F)cc2)cc1NC(=O)c1nsc2ccccc12	-6.2%[59 µM]	.	.	13.4%	.	.
COc1ccc2oc(=O)c(/C(C)=N/Nc3ccccc3)cc2c1	12.6µM*	18.9µM*	-28.4%	-4.9%	1.1	9.7%
C=CCNC(=S)N1CCN(Cc2ccc3c(c2)OCO3)CC1	-6.4%[0.501 µM]	-9.5%	1.0%	5.6%	1.7	17.8µM*
Cc1cnc(CNc2ncncc2-c2ccc(C(=O)N(C)C)cc2)cn1	.	.	.	0.4%	.	-5.7%
CCCCN(Cc1ccco1)S(=O)(=O)c1ccc(-c2ccc(=O)[nH]n2)s1	-4.8%	23.8µM*	-1.1%	-15.7%	0.6	?
Cn1cc(P(=O)(N2CCOCC2)N2CCOCC2)cc1P(=S)(N1CCOCC1)N1CCOCC1	39.8µM*	10.6µM*	1.8%	?	0.5	20µM*
NC[C@](O)(CS(=O)(=O)O)c1ccc(Cl)cc1	.	.	.	.	.	-2.1%
O=C(O)CCC(=O)c1ccc2c(c1)OCCO2	15.8%	-0.1%	0.8%	7.3%	0.0	11.7%
Cc1ccc(/C=C/c2onc(C)c2S(=O)(=O)N2CCC(C(=O)Nc3cccc(C#N)c3)CC2)cc1	11.7%[59 µM]	.	.	-6.4%	.	.
S=c1nc(-c2cc(Cl)ccc2Cl)[nH][nH]1	1.58µM*	15µM*	-24.2%	?	0.1	50.1µM*
COc1ccc(NC(=O)c2sc3nc4n(c(=O)c3c2C)CCC4)c(OC)c1	-34.1%[59 µM]	.	.	-2.4%	.	.
Cc1ccc(C)c(N2CCN(C(=O)c3cc4c(=O)n(Cc5cccnc5)ccc4nc3C)CC2)c1	-2.6%[59 µM]	.	.	8.5%	.	.
CC(=O)N1c2ccc(S(=O)(=O)NCCC(=O)N3CCCC(C)C3)cc2CC1C (configuration not stated)	8.6%[59 µM]	23.8µM*	0.1%	?	-3.2	23.0%
Cc1cccc(N=Nc2cnc(N)s2)c1	28.2µM*	?	?	?	-1.7	1.6%
C=CCn1c(C(C)NC(=O)c2ccc(C)cc2)n[nH]c1=S (configuration not stated)	39.8µM*	-12.0%	1.3%	-4.1%	1.4	-0.7%
COc1ccc(-c2n[nH]c(=S)n2-c2ccc(C)cc2)cc1	0.891µM*	-25.8%	-6.3%	?	-0.9	?
CN1CCN(c2ccc(S(=O)(=O)N3CCCCC3)cc2NC(=O)COc2ccc(F)cc2)CC1	28.2µM*	-0.2%	1.1%	-17.6%	-0.5	.
CCn1c(SCc2c(F)cccc2Cl)nc(=O)c2c(C(=O)OC)cc(C3CC3)nc21	-26.8%[59 µM]	.	.	4.2%	.	.
CCOC(=O)c1ccccc1NC(=O)N1CC(C)Oc2ccc(C)cc21 (configuration not stated)	-30.1%[59 µM]	.	.	9.8%	.	.
COc1cc(/C=N/NC(=O)c2ccccn2)cc2c1OCO2	3.7%[59 µM]	-0.1%	0.2%	-4.7%	0.1	50.1µM*
CC(=O)Nc1ccc(SCC(=O)Nc2oc(C)c3c(C)n[nH]c(=O)c23)cc1	50.1µM*	18.9µM*	-3.2%	-11.0%	1.2	.
SMILES	G9a block	PLK1 PBD block	MmCpn inh	VDR inhibitor	CCT chaperon mod	Sfp PPTase inh
Cc1ccc2scc(N3CCCC(C)C3)c(=O)c2c1 (configuration not stated)	?	.	.	13.6%	.	.
O=C(CSc1nc2ccccc2nc1Cc1ccccc1)N1CCCc2ccccc21	27.4%[59 µM]	.	.	11.6%	.	.
COc1cccc(-c2nccc(NCc3ccc(OC)cc3OC)n2)c1	5.2%[0.501 µM]	.	.	-8.0%	.	-25.7%
COc1ccc(CC(=O)Nc2cc(S(=O)(=O)N3CCOCC3)ccc2N2CCOCC2)cc1OC	.	-6.3%	.	-14.7%	-19.4	.
N#Cc1c(N)sc(=S)c2c1CCCCC2	4.47µM*	21.2µM*	-3.0%	?	0.8	5.01µM*
CC1(C)CC(=O)C=C(c2cccc(Br)c2)C1	10.8%[0.501 µM]	26.7µM*	-4.3%	?	-0.5	.
O=C(Nc1c(-c2ccc3c(c2)OCO3)[nH][nH]c1=O)c1ccccc1	.	13.4µM*	.	.	1.5	.
Cc1cccc(OCCN2C(=O)C(=O)c3cc(C)ccc32)c1	5.3%[12.7 µM]	-25.2%	-1.9%	70.8µM*	0.2	-3.3%
CCOc1cc(N2CCOCC2)c(OCC)cc1NC(=O)c1ccc2ccccc2n1	17.8µM*	-5.8%	1.4%	-16.1%	-0.4	?
Cc1ccc(N(C)C(=O)Cn2cnc3onc(-c4ccc(F)cc4)c3c2=O)cc1C	-24.4%[59 µM]	.	.	4.0%	.	.
CCOc1ccccc1NC(=O)Cn1c(=O)ccc2cc(S(=O)(=O)N3CCCC3)ccc21	2.1%[59 µM]	.	.	-0.9%	.	.
CC(=O)Nc1ccc(NC(=O)c2cc(S(=O)(=O)N3CCCCC3)ccc2N2CCOCC2)cc1	.	3.1%	.	-4.0%	0.7	.
Cc1ccc(OC(=O)C2CSC3(C)CCC(=O)N23)c(Br)c1 (configuration not stated)	-0.1%[0.501 µM]	0.4%	2.7%	-2.5%	-0.3	.
COc1ccc(C(=O)N2CCN(Cc3cc(=O)n4nc(-c5ccccc5C)sc4n3)CC2)cc1OC	15.4%[59 µM]	.	.	6.3%	.	.
COC(=O)[C@@]1(Cc2ccccc2)[C@H]2c3cc(C(=O)N4CCCC4)n(Cc4ccccc4)c3C[C@H]2CN1C(=O)c1ccccc1	.	.	.	.	.	5.3%
Cc1cc(C(=O)O)c(C)n1-c1ccccc1	-0.9%	-1.9%	1.3%	-11.9%	-0.4	20.9%
Cc1ccc2nc(/C(C#N)=C/c3ccc(O)c(O)c3)[nH]c2c1	8.91µM*	?	-17.4%	?	1.5	-25.2%
CCOC(=O)C(CC)Sc1ncnc2c1c(-c1ccccc1)cn2-c1ccc(OC)cc1 (configuration not stated)	16.2%[59 µM]	.	.	?	.	.
CCOC(=O)c1c(NC(=O)c2nn(CC)cc2Br)sc2c1CCCCC2	?	-17.1%	0.3%	1.0%	-2.9	20µM*
COC(=O)C(=N/Nc1ccccc1C(=O)OC)/C(C)=N/O	50.1µM*	-2.0%	0.2%	-3.1%	-4.5	-7.9%
CC1CCCC(NS(=O)(=O)c2cc3c(cc2Cl)NC(=O)CO3)C1C (configuration not stated)	-11.1%	-0.8%	-1.0%	25.9%	2.2	3.2%
CCOC(=O)C1CCN(Cc2c(O)ccc3ccccc23)CC1	3.55µM*	?	0.5%	-2.8%	-1.3	-9.2%
Cc1ccc(N2C(=O)CC(Sc3nccc(C)n3)C2=O)cc1 (configuration not stated)	?	-4.2%	-4.4%	3.7%	-53.3*	10.2%
O=C(Nc1ccccc1Br)C1CC(=O)N(c2ccc3c(c2)OCCO3)C1 (configuration not stated)	79.4µM*	-17.7%	1.9%	-19.7%	-3.2	.

Screens (PubChem BioAssay)
